This note sets out measurements from ChEMBL document CHEMBL3433997, “St. Jude Leishmania screening dataset” (2016).

Molecules are shown by their SMILES.

The assay concerns the target Glucose transporter (Leishmania mexicana) (UniProt O61059). The assay can be described thus: ST_JUDE_LEISH: Cytotoxicity at 2uM final concentration against transgenic Leishmania Mexicana promastigotes LmGT2 that are glucose transport deficient and complemented with the L. Mexicana glucose transporter 2. Activity is measured by DNA content using SYBR green in vitro. In kind it is functional.
As to `O=C(C=Cc1ccc(Cl)c(Cl)c1)NCCCCCN1CCC(CCNC(=O)C(c2ccccc2)c2ccccc2)CC1`, the inhibition came out at 0.8%. For the molecule `COc1ccc(Cl)cc1S(=O)(=O)Nc1cccc(CCN2CCC(N3CCCCC3)CC2)c1`, the inhibition was 0.15%.

For the molecule `NC(=O)c1cc(-c2ccccc2)cc2c(C3CCC(NCc4ccccc4)C3)c[nH]c12` (stereo not given), the inhibition worked out at 0.8%.

On to `O=C(N[C@H]1CCN(Cc2ccc(OCCCN3CCCCC3)cc2)C1)c1ccc2ccccc2c1`, for which the inhibition was found to be 2.1%. `Cc1cc(CNCC2CCC(CNCCCc3ccccc3)CC2)ccc1O` (stereo not given): the inhibition turned out to be 7.65%. Turning to `Cc1ccc(NS(=O)(=O)c2cccs2)cc1-c1cccc(C(=O)Nc2ccc(F)cc2)c1`, the inhibition worked out at 1.16%. With `Cc1ccccc1-c1cc(=O)c2cc(NC(=O)c3cccs3)ccc2o1`, the inhibition was -8.62%. For `CCOc1ccccc1CNc1nccc(NCCc2cn(C)c3ccccc23)n1`, the inhibition came out at 2.49%.

For the molecule `CCN(CC)CCN(Cc1ccc(-c2ccc(C(F)(F)F)cc2)cc1)C(=O)Cn1cc(Cc2cnn(C)c2)c(=O)n2nc(-c3ccccc3)cc12`, the inhibition is 4.16%.

For the molecule `COc1ccc(NC(=O)NC2CCN(c3ccnc4cc(Cl)ccc34)CC2)cc1`, the inhibition amounted to 0.02%. In the case of `CN1CCC(NCc2ccc(-c3cccc(-c4nc5ccccc5[nH]4)c3)cc2)CC1`, the inhibition is 1.64%. For `NC1=NC(c2ccccc2)N(c2ccccc2)C(N)=N1` (stereo not given), the inhibition was -0.58%.

With `Cc1ccc(Cc2c[nH]c(NCCSCc3ccc(CN(C)C)s3)nc2=O)cn1`, the inhibition turned out to be 2.78%.

In the case of `Cn1cnc(-c2ccc3c(c2)CCN(CCC2CCC(NC(=O)/C=C/c4ccc(F)cc4)CC2)CC3)c1` (stereo not given), the inhibition amounted to 60.9%. As to `CCNc1cc(C)nc(Nc2ccc(F)cc2)n1`, the inhibition stood at 8.37%. `CCN(CC)S(=O)(=O)c1ccc(C(=O)Oc2ccccc2N(Cc2ccc(OC)cc2)C2=NS(=O)(=O)c3ccccc32)cc1`: the inhibition worked out at 2.59%. For the molecule `OC(CNc1ccnc(Nc2cccc(CCN3CCOCC3)c2)n1)c1ccccc1` (stereo not given), the inhibition is 1.35%. `COc1ccccc1N1CCN(Cc2c(O)ccc3cc(Br)ccc23)CC1`: the inhibition was 6.16%.

Consider `COc1ccc(CNC2CCN(C)CC2)cc1-c1ccc(OC)c(S(=O)(=O)NCc2ccccc2)c1`, for which the inhibition was 0.01%. As for `Cc1cc(C(=O)Nc2ccc3c(c2)CCN3C2CCN(Cc3csc4ccccc34)C2)no1` (stereo not given), the inhibition was found to be 1.87%. As to `COc1ccc2c(NCCc3ccccc3)cc(-c3ccccc3)nc2c1`, the inhibition is 4.05%. The result for `CC(C)n1ncc2c3c(N)nc(N)nc3ccc21` reads 2.51%. The result for `COc1cc(NC(=O)c2cc([N+](=O)[O-])ccc2NC(=O)CNC2CCCC(C)C2C)cc(OC)c1` (stereo not given) reads 3.41%; that for `COc1ccc2nccc(NCC3(O)CCC(NCc4cc5c(cn4)OCCO5)CC3)c2n1` (stereo not given), -2.58%; that for `O=S(=O)(Nc1cccc(CCN2CCC(N3CCCCC3)CC2)c1)c1ccc(-c2ccccc2)cc1`, 3.57%. Regarding `CC(O)C1CCCCN1C(=O)c1cccc(-c2cccc(-c3nc4ccccc4[nH]3)c2)c1` (stereo not given), the inhibition was -0.24%.

For `CCCCCCCCn1c2c(c(=N)c3c1CCC3)CCCC2`, the inhibition was 92.6%. As for `CCOc1cc(C)ccc1C1CCN(CCCCNC(=O)c2coc(-c3ccc(Cl)cc3)c2)CC1`, the inhibition is 2.06%.

Take `OC(CNc1ccnc(Nc2ccccc2)n1)c1cccc(C(F)(F)F)c1` (stereo not given): the inhibition is 0.68%. In the case of `COc1ccc2nccc([C@@H](O)CN3CCC(NCc4ccc5nc[nH]c(=O)c5c4)CC3)c2c1`, the inhibition is -1.45%.

As to `O=c1nc(C=Cc2ccc(Br)cc2)oc2ccccc12`, the inhibition was 3.63%.

Consider `CC(=O)N1N=C(c2ccccc2)Sc2c1nc(-c1ccc(Cl)cc1)n2C(C)=O`, for which the inhibition is 3.09%. For `CC(C)C(=O)NC(c1ccc(N(C)C)cc1)c1cc(Cl)c2cccnc2c1O` (stereo not given), the inhibition was found to be 1.29%. The result for `Nc1nc2c(ncn2OC[C@H]2COP(=O)(O)CO2)c(=O)[nH]1` reads -1.54%; that for `CCCCCCN1CCCN(Cc2ccc(C(=O)Nc3ccc(CCC)cc3)cc2)CC1`, 7.37%; that for `CC(C)C[C@@H](/C=N/N1CC(=O)NC1=O)NC(=O)[C@H](CC(C)C)NC(=O)c1ccc(OCCN2CCOCC2)cc1`, 1.11%. Turning to `CC(C)c1ccc(NS(=O)(=O)c2cccc(C(=O)NC3CCN(CC4CCCCC4)CC3)c2)cc1`, the inhibition was determined as 1.74%. `CCCCCN(C(=O)Nc1cc(C(F)(F)F)cc(C(F)(F)F)c1)C(C)c1nc2ccccc2c(=O)n1CC` (stereo not given): the inhibition amounted to 6.73%. `Cc1[nH]c(C)c(-c2ccc(OCc3cc(F)cc(F)c3)nc2)c(=O)c1Cl`: the inhibition was determined as 2.08%.

Turning to `COc1cc2c(cc1C(F)(F)F)N(C(=O)Nc1cc(F)cc(-c3cccnn3)c1)CC2`, the inhibition is 2.7%.

The inhibition is the change of the read-out against control, counted positive when it falls.
